PubChem BioAssay (EPA / NIEHS)
Records with an inconclusive call do not appear. The source made the active and inactive calls. Rule for the calls: active = hit-call score of the fitted dose curve at least 0.9, where 1 is the maximum; inconclusive = response in the unintended direction; inactive = score below 0.9.

Columns and labels:
[1] = biological target: rat Monoamine Oxidase, MAO-B, Central (MAOBC), Maob (gene 25750) (UniProt P19643); assay: NVS_ENZ_rMAOBC: NovaScreen (NVS) Enzymatic Assay for rat Monoamine Oxidase, MAO-B, Central (MAOBC) (AID 2283238)
Sequence of rat Monoamine Oxidase, MAO-B, Central (MAOBC), Maob (gene 25750) (P19643 whole entry, looked up): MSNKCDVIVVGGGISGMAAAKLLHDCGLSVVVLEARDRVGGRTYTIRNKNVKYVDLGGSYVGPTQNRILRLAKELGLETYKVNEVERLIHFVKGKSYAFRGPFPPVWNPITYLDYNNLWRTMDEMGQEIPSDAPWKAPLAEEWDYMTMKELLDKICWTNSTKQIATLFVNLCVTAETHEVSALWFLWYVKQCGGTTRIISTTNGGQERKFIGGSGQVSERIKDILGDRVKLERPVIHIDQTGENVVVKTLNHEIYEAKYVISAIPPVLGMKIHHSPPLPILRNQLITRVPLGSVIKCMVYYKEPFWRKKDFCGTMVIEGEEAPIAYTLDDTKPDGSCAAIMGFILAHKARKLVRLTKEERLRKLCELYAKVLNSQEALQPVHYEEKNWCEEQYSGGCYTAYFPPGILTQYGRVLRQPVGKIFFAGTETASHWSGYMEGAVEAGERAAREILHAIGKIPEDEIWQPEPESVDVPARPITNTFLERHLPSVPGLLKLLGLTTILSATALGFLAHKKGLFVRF
In short: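 Actives from a duplicate 25 uM screen went on to singleton concentration-response with a 50 uM maximum. Enzyme source was rat brain tissue MAO-B, assayed cell-free. Radiolabelled product was counted by scintillation 1.17 h post-dose, with signal loss relative to DMSO.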

[2] = biological target: rat Monoamine Oxidase, MAO-B, Peripheral (MAOBP), Maob (gene 25750) (UniProt P19643); assay: NVS_ENZ_rMAOBP: NovaScreen (NVS) Enzymatic Assay for rat Monoamine Oxidase, MAO-B, Peripheral (MAOBP) (AID 2283242)
Sequence of rat Monoamine Oxidase, MAO-B, Peripheral (MAOBP), Maob (gene 25750) (P19643 whole entry, looked up): as above
Method: NVS_ENZ_rMAOBP is a biochemical, single-readout assay that uses extracted gene-proteins from Rat brain in a tissue-based cell-free assay. Measurements were taken 1.17 hours after chemical dosing in a 96-well plate.NVS_ENZ_rMAOBP is one of one assay component(s) measured or calculated from the NVS_ENZ_rMAOBP assay. It is designed to make measurements of enzyme activity, a form of enzyme reporter, as detected with scintillation counting signals by Lysate-based radiodetection technology.Data from the assay component NVS_ENZ_rMAOBP was analyzed into 1 assay endpoint. This assay endpoint, NVS_ENZ_rMAOBP, was analyzed in the positive analysis fitting direction relative to DMSO as the negative control and baseline of activity. Using a type of enzyme reporter, loss-of-signal activity can be used to understand changes in the enzymatic activity as they relate to the gene Maob. Furthermore, this assay endpoint can be referred to as a primary readout, because this assay has produced multiple assay endpoints where this one serves a enzymatic activity function. To generalize the intended target to other relatable targets, this assay endpoint is annotated to the oxidoreductase intended target family, where the subfamily is monoamine oxidase.
Binding assays used specific radioligands (tritiated, iodinated) with non-radioactive competitive displacement ligands in agonist or antagonist protocols (as indicated) and various reference compounds and inhibitors to titrate specific binding to receptors and transporters. Most enzyme assays (CYPs, kinases, phosphatases, proteases, HDACs) used recombinant protein and specific substrates (fluorescence mostly, some colorimetric and radioactive) and inhibitors, followed by a biochemical separation of substrate and product. All assays for the biochemical HTS were initially run in duplicate at a single concentration (10 uM for CYP450 assays and 25 uM for all others). Assay-chemical combinations meeting a pre-defined threshold (e.g., 30% inhibition and other criteria defined below) were then run in singleton concentration-response format with maximum concentration of 20 uM for CYPs and 50 uM for all others. Each assay was run with positive and negative controls, and concurrent controls on every plate. The follow-up (secondary) screen tested active chemical-pairs in concentration series, as well as a few additional assays not tested in the primary screen, some selected negative inactives, and several cases re-run in the concentration series for confirmatory purposes.

[3] = biological target: human Vascular Endothelial Growth Factor Receptor 2 (VEGFR2), KDR (gene 3791) (UniProt P35968); assay: NVS_ENZ_hVEGFR2: NovaScreen (NVS) Enzymatic Assay for human Vascular Endothelial Growth Factor Receptor 2 (VEGFR2) (AID 2283230)
Sequence of human Vascular Endothelial Growth Factor Receptor 2 (VEGFR2), KDR (gene 3791) (P35968 whole entry, looked up): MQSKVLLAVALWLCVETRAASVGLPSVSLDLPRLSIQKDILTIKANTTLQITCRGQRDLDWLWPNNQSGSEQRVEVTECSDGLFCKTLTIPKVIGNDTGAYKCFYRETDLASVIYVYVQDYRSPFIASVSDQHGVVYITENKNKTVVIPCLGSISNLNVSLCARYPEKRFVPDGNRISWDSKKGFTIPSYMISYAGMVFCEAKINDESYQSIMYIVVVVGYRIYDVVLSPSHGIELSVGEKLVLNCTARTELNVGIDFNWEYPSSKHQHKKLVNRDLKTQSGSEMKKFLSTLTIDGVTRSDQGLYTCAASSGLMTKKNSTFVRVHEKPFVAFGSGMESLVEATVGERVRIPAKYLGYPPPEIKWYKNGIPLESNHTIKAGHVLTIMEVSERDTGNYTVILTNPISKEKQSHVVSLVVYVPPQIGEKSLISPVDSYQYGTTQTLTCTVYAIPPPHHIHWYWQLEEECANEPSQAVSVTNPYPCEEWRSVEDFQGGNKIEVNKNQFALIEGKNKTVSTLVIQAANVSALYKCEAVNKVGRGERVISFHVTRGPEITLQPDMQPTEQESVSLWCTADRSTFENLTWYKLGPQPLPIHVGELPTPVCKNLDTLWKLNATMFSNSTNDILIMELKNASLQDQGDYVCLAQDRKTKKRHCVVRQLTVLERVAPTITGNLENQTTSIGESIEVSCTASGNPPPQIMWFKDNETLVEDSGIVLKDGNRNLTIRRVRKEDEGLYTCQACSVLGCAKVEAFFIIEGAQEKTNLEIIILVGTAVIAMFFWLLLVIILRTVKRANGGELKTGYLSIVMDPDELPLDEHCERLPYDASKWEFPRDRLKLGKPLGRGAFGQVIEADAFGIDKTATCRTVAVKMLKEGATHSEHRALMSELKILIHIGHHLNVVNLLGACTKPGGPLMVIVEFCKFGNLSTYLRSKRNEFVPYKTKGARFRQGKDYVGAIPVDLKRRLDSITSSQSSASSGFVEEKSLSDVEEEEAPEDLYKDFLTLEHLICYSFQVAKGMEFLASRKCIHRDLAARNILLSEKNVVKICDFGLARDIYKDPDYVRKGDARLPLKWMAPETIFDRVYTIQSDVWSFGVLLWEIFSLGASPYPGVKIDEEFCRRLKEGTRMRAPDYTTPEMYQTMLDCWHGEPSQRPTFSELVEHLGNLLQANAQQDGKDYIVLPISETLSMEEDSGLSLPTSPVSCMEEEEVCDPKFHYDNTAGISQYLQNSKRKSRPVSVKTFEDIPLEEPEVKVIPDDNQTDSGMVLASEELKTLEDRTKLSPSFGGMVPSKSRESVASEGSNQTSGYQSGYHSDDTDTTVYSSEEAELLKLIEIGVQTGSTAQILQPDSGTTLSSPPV
In short: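 Cell-free recombinant VEGFR2 kinase, fluorescent substrate with electrophoretic mobility-shift separation; read 1 h after dosing. Screened at 25 uM in duplicate, hits to concentration-response up to 50 uM; loss-of-signal versus DMSO.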

[4] = biological target: sheep Cyclooxygenase-1 (Cox1), PTGS1 (gene 443551) (UniProt P05979); assay: NVS_ENZ_oCOX1: NovaScreen (NVS) Enzymatic Assay for sheep Cyclooxygenase-1 (Cox1) (AID 2283239);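 note: actives reduce cyclooxygenase activity so potencies are for inhibitors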
Sequence of sheep Cyclooxygenase-1 (Cox1), PTGS1 (gene 443551) (P05979 whole entry, looked up): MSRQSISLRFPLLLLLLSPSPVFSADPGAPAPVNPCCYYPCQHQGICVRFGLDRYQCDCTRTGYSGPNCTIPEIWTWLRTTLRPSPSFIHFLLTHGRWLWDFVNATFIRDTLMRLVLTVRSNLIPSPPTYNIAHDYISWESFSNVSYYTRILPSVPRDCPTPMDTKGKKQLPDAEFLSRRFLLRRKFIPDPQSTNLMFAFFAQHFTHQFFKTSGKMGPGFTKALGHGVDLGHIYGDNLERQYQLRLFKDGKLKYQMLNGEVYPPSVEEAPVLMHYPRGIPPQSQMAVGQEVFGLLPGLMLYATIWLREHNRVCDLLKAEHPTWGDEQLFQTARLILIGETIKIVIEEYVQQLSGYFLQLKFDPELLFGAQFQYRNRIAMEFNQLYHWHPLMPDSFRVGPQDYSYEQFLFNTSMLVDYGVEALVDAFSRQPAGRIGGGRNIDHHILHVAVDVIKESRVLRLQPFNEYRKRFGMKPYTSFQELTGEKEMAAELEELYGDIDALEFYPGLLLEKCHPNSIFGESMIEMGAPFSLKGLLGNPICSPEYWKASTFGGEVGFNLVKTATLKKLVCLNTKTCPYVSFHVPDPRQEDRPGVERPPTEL
In short: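 Cell-free colorimetric assay of enzyme activity in a native extract of ovine seminal vesicles. Absorbance was read 0.66 hour after compound addition. Loss of signal relative to the DMSO negative control was scored, with actives from the 25 uM duplicate primary screen retested in concentration series.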

[5] = biological target: sheep Cyclooxygenase-2 (Cox2), PTGS2 (gene 443460) (UniProt P79208); assay: NVS_ENZ_oCOX2: NovaScreen (NVS) Enzymatic Assay for sheep Cyclooxygenase-2 (Cox2) (AID 2283231)
Sequence of sheep Cyclooxygenase-2 (Cox2), PTGS2 (gene 443460) (P79208 whole entry, looked up): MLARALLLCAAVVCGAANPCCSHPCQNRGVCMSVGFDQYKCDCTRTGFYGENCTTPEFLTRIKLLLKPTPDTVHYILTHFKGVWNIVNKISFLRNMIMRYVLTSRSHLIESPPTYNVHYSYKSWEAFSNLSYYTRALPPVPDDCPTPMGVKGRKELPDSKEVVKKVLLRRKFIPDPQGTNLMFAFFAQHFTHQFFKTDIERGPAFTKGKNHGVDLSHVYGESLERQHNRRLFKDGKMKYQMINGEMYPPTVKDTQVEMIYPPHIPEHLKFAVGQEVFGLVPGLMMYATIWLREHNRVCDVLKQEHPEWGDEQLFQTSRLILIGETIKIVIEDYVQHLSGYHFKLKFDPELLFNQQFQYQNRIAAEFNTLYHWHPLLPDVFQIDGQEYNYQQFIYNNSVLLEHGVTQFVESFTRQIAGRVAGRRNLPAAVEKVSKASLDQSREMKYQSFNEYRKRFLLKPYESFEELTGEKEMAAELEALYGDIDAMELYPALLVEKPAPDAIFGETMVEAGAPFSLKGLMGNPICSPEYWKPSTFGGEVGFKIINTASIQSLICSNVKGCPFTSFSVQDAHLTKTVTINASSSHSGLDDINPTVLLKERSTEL
In short: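 Enzyme extracted from ovine placenta tested cell-free; activity read colorimetrically by absorbance 0.66 hour after dosing. Primary screen in duplicate at 25 uM; hits rerun as concentration series to 50 uM, loss of signal versus DMSO baseline.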

[6] = biological target: human Vascular Endothelial Growth Factor Receptor 1 (VEGFR1), FLT1 (gene 2321) (UniProt P17948); assay: NVS_ENZ_hVEGFR1: NovaScreen (NVS) Enzymatic Assay for human Vascular Endothelial Growth Factor Receptor 1 (VEGFR1) (AID 2283226)
In short: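 Kinase activity of recombinant human VEGFR1 was read by fluorescence after electrophoretic separation of product from substrate, 1 h post-dosing; initial duplicate single-point testing at 25 uM, followed by concentration-series follow-up, with DMSO as baseline.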

[7] = biological target: rat Constitutive Nitric Oxide Synthase (CNOS), Nos1 (gene 24598) (UniProt P29476); assay: NVS_ENZ_rCNOS: NovaScreen (NVS) Enzymatic Assay for rat Constitutive Nitric Oxide Synthase (CNOS) (AID 2283236)
Sequence of rat Constitutive Nitric Oxide Synthase (CNOS), Nos1 (gene 24598) (P29476 whole entry, looked up): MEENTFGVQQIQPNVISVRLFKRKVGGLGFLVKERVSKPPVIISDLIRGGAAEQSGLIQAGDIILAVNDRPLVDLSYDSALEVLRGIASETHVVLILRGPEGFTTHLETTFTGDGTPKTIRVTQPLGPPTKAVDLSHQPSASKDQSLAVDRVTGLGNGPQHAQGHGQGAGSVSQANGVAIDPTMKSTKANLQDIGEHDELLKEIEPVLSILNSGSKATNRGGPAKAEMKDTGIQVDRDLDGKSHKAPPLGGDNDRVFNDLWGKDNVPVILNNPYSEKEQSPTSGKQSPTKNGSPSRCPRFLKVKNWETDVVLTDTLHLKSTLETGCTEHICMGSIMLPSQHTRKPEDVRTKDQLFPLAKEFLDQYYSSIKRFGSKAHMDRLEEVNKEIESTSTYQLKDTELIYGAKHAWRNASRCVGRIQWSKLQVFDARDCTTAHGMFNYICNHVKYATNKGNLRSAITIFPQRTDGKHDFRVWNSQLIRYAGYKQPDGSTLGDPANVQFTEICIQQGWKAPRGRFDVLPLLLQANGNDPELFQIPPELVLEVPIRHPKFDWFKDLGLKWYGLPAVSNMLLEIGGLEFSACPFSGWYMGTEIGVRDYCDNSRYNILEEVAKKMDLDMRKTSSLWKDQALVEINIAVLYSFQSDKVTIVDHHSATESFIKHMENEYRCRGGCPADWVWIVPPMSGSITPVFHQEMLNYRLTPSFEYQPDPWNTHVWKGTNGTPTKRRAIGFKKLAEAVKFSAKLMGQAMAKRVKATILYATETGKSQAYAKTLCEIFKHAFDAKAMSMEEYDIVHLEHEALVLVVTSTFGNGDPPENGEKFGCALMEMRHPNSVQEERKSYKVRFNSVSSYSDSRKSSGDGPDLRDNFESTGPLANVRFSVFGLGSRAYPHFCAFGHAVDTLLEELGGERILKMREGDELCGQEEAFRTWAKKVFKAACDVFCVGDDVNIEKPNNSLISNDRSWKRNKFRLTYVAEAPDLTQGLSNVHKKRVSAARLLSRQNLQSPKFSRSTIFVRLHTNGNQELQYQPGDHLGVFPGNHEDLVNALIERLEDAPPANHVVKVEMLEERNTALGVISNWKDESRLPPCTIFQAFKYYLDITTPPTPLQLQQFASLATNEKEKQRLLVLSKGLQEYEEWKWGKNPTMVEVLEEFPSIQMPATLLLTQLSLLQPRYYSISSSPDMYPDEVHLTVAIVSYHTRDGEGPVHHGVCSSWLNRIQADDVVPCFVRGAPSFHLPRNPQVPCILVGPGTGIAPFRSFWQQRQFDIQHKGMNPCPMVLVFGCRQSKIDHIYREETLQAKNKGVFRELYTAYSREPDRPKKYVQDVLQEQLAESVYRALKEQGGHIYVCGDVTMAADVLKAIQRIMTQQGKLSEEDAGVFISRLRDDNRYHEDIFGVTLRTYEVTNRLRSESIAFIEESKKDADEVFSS
In short: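 Single 25 uM duplicate screen, then concentration series to 50 uM for chemicals meeting threshold. Rat brain membrane-derived CNOS activity detected radiometrically by filtration and scintillation counting, 1 h after compound addition; DMSO as baseline.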

[8] = biological target: rabbit Imidazoline 2 Central (I2C), CKB (gene 100009085) (UniProt P00567); assay: NVS_ENZ_rabI2C: NovaScreen (NVS) Enzymatic Assay for rabbit Imidazoline 2 Central (I2C) (AID 2283228)
Sequence of rabbit Imidazoline 2 Central (I2C), CKB (gene 100009085) (P00567 whole entry, looked up): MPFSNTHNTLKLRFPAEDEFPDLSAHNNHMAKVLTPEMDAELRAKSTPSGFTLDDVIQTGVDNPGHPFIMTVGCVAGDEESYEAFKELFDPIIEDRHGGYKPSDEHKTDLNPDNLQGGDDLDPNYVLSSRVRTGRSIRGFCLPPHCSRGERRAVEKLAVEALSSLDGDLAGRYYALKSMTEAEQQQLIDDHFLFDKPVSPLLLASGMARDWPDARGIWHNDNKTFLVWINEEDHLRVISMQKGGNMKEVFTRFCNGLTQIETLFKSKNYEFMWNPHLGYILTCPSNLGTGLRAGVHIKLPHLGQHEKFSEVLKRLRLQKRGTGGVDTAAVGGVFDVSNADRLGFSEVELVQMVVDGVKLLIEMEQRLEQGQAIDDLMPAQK
In short: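 Rabbit brain membranes, cell-free; readout by filter-based scintillation counting 1.5 hours after dosing, loss of signal vs DMSO. Initial duplicate test at 25 uM, then concentration-response with 50 uM top concentration.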

[9] = system: rat Monoamine Oxidase, MAO-A, Central (MAOAC), gene 29253; assay: NVS_ENZ_rMAOAC: NovaScreen (NVS) Enzymatic Assay for rat Monoamine Oxidase, MAO-A, Central (MAOAC) (AID 2283243);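 note: potency refers to inhibition seen as signal drop below DMSO baseline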
In short: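 Scintillation read-out of MAO-A activity in rat brain lysate, 1.5 h post-dosing. Primary single-concentration screen: 25 uM, duplicate; actives re-tested in concentration series. DMSO = negative control/baseline.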

[10] = biological target: human Sirtuin 1 (SIRT1), SIRT1 (gene 23411) (UniProt Q96EB6); assay: NVS_ENZ_hSIRT1: NovaScreen (NVS) Enzymatic Assay for human Sirtuin 1 (SIRT1) (AID 2283219)
In short: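 Cell-free recombinant SIRT1 with a fluorescent substrate; substrate and product separated by electrophoretic mobility shift and read by fluorescence intensity, 1 h after dosing. Primary screen at 25 uM in duplicate; hits re-run in concentration-response up to 50 uM, relative to DMSO.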

[11] = biological target: human Tyrosine Protein Kinase Receptor Tie-2 (Tie2), TEK (gene 7010) (UniProt Q02763); assay: NVS_ENZ_hTie2: NovaScreen (NVS) Enzymatic Assay for human Tyrosine Protein Kinase Receptor Tie-2 (Tie2) (AID 2283225)
In short: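 Substrate and product were separated by mobility shift and detected by fluorescence after a 1-hour reaction with recombinant Tie2. Chemicals passing a 25 uM single-point screen were titrated to a maximum of 50 uM. Results were normalized to DMSO baseline.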

Structure (SMILES): CC(C)(O)C(=O)Nc1ccc([N+](=O)[O-])c(C(F)(F)F)c1
- AC50 [1]: 12.1 µM (active)
- outcome [2]: inactive

Structure (SMILES): ClC(Cl)=C(c1ccc(Cl)cc1)c1ccc(Cl)cc1
- outcome [3]: inactive
- outcome [4]: inactive

Structure (SMILES): CCC(=O)O[C@H]1CC[C@H]2[C@@H]3CCC4=CC(=O)CC[C@]4(C)[C@H]3CC[C@]12C
- outcome [5]: inactive

Structure (SMILES): ClC1=C(Cl)[C@]2(Cl)[C@@H]3[C@@H]4C[C@@H]([C@H]5O[C@@H]45)[C@@H]3[C@@]1(Cl)C2(Cl)Cl
- outcome [6]: inactive

Structure (SMILES): CN(C)CCO
- outcome [7]: inactive

Structure (SMILES): N#Cc1ccc(N(CC(N)=O)CC(F)(F)F)cc1C(F)(F)F
- AC50 [5]: 6.58 µM (active)

Structure (SMILES): CN(C)c1nc(=O)n(C2CCCCC2)c(=O)n1C
- AC50 [8]: 9.76 µM (active)
- outcome [7]: inactive

Structure (SMILES): Oc1ccc(Cl)cc1Cl
- AC50 [1]: 7.6 µM (active)
- outcome [9]: inactive

Structure (SMILES): CCCCCCCCCc1ccc(O)cc1
- outcome [4]: inactive

Structure (SMILES): Clc1ccc(Cl)cc1
- AC50 [5]: 15.8 µM (active)

Structure (SMILES): Cc1ccc(O)c(C)c1
- AC50 [5]: 18.4 µM (active)

Structure (SMILES): O=S(=O)(O)C(F)(F)C(F)(F)C(F)(F)C(F)(F)C(F)(F)C(F)(F)F
- outcome [10]: inactive
- outcome [11]: inactive
- outcome [3]: inactive
